# In the supplement of paper PMC3334620:
# The full ranking holds about 33,000 sequences; the median of “E-score (-0.5 to 0.5)” is about -0.013, and the highest 2% start at about 0.3. Many of the other results were omitted from the sample, so the highest values are more common in it than they were.
# Target: T1, Msn1 (UniProt P22148)
# T1 sequence: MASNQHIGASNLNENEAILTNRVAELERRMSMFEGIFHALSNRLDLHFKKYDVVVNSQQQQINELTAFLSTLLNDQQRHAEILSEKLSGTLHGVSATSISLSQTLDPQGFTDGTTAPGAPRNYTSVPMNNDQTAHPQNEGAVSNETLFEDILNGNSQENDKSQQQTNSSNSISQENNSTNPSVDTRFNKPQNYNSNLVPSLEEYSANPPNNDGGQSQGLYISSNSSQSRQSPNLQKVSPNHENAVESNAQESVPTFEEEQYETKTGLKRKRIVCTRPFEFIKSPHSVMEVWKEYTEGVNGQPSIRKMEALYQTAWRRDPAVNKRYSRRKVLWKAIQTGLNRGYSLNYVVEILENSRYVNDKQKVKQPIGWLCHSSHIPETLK
# Test: PBM E-score (8-mer binding enrichment) (E-score (-0.5 to 0.5)); higher = stronger / more preferred TF binding
# Settings: protein concentration: 200 nM; construct: GST-full length
# Method: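 Universal 'all 10-mer' protein binding microarrays (Agilent AMADID 015681) probed with GST-tagged S. cerevisiae TFs (full-length or DBD) made by in vitro transcription/translation (PURExpress), about 100-200 nM. Bound TF was detected with fluorescent anti-GST. Each ungapped 8-mer (which stands for itself and its reverse complement) is scored by the PBM enrichment score (E-score), a modified Wilcoxon-Mann-Whitney statistic from -0.5 to +0.5, computed with the Universal PBM Analysis Suite. Scale: above 0.35 generally sequence-specific binding.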
row,Sequence,PBM E-score
1,AAGTCGCT,-0.0636
2,ATGCTCCC,-0.341
3,GAAATACC,-0.0126
4,AACAAGTA,-0.0396
5,CCAATGAC,-0.00959
6,GGCGAAAA,0.24
7,CACATGTG,-0.149
8,TAGTTTGA,0.113
9,ACAATGTG,0.0288
10,AAGCTCGT,0.0392
11,ACCGATGC,-0.136
12,AGACATTC,0.445
13,CCGACCCC,-0.354
14,GACTCCCC,-0.207
15,GGGGTGCA,-0.0694
16,AAGCCAGA,0.00654
17,AGTGCTCA,-0.229
18,CCGTGAGG,-0.283
19,CATGCAGA,-0.0066
20,GCGGGACA,0.359
21,CTGGTATC,-0.0417
22,CGAGACAG,-0.00132
23,GCAAACCC,-0.225
24,CGGGGACC,-0.1
25,ACCGCAAG,-0.0142

row,Sequence,PBM E-score
1,TGCGGAAA,0.0764
2,ACTATGAA,0.112
3,AATCGAAT,0.047
4,GGCAAACC,-0.244
5,AGCTGGAG,-0.251
6,AATTTTGT,0.34
7,CCTGTCTA,0.143
8,CTCTTACC,0.0706
9,ATAAGACA,0.264
10,AATGCGGG,0.145
11,GCGACAAC,0.167
12,GCATGTAA,-0.12
13,GGCGGACA,0.273
14,ACAAATAC,0.328
15,CGGGCAAG,0.0918
16,ATGACAGA,0.137
17,AATGTACT,0.364
18,CGACCGCG,-0.0918
19,TCACTAGA,0.0764
20,CTCCTTAA,-0.0988
21,ATTAGCAA,0.22
22,ACTCCCTC,-0.312
23,GCCGATTA,-0.0616
24,CTGTGACA,0.316
25,ATCCCACG,-0.0996

row,Sequence,PBM E-score
1,ATGGACAC,0.437
2,CCGACTGC,-0.00611
3,GTTTAGCA,0.0757
4,AGTCTTAA,0.11
5,AGTCTCAA,-0.0719
6,CCCTCTTC,-0.288
7,GGAGAACA,0.0888
8,AATGGACG,0.185
9,GGGTGTCA,-0.0869
10,AGGCATGA,-0.183
11,GGTGGTAC,-0.152
12,AGGGACGG,-0.35
13,CTATTAAA,0.179
14,AGTTCGCC,0.00171
15,ATTCCGGG,0.14
16,GATGTCAA,0.0785
17,CGGACCTA,0.00062
18,ACTGTCCG,0.183
19,AGGACATG,0.484
20,CTGTCAAA,0.0466
21,GCCCGCTA,-0.211
22,AAATATGC,-0.0194
23,ATGTCCGC,0.44
24,CGACAGAA,0.167
25,AGCTTTCC,-0.198

row,Sequence,PBM E-score
1,ACAATTGC,0.191
2,ACTCAAAG,0.0435
3,ACAAAGGC,0.098
4,CCAATGTC,0.328
5,AATTGTCG,0.362
6,ACGGCCGT,-0.204
7,ACTGGCAA,0.0309
8,AAGCGCTA,-0.0275
9,CGGGGACA,0.396
10,ATATTCCG,0.321
11,TATTGAGA,0.208
12,ATGTCTTG,0.35
13,ATAGCGGG,-0.192
14,CGATGTAC,0.169
15,CTAGGACA,0.489
16,GACGGCTC,-0.211
17,ACAGACGA,0.153
18,GTCGATGA,-0.0803
19,CCAAAAAC,0.0933
20,CTTCCGGA,0.132
21,ACCCACGG,-0.17
22,GCTCAAGA,-0.102
23,AACATTCC,-0.0175
24,CTATGTCC,0.461
25,AAACCGCT,-0.0604

row,Sequence,PBM E-score
1,GAACAATA,0.144
2,CCTGCAAA,-0.188
3,ATCCGGAA,0.215
4,CTGTCCCC,0.00412
5,ACACATTG,0.171
6,CTCAACGC,-0.267
7,AGCAGACA,0.0142
8,TCGGACAA,0.457
9,CGACAAAG,0.294
10,ACATTTAA,0.324
11,CCTCTCGA,-0.12
12,AGCTTGTC,0.168
13,GCTGAACA,0.00499
14,AATGTCTA,0.454
15,AGTACAAT,0.29
16,CCAGCGCC,-0.229
17,CAGAGACA,0.204
18,ACTGCGGG,-0.124
19,AGCCCTCG,-0.123
20,CACGCTTA,0.0573
21,TGTCCGAA,0.452
22,CGGGGGCA,-0.318
23,AAGTCTAC,0.0709
24,GTAAGACA,0.305
25,CCAGGACA,0.469

row,Sequence,PBM E-score
1,GTAGCGCA,-0.107
2,ACAAACAC,0.337
3,CATCTTCA,0.0522
4,GATTGTCA,0.245
5,CGAGTTGA,0.0114
6,ACAGTCAG,0.0633
7,GTACGAAC,0.311
8,CGTCCGGA,0.331
9,ATGTCGAG,0.162
10,CCATATCA,0.0259
11,TCGGGAAA,0.176
12,ACGCAAGA,0.0419
13,ATTCGTCC,0.323
14,TGTCTCAA,0.384
15,AACTTGTC,0.391
16,CGGGACAG,0.197
17,CACCCCGC,-0.0608
18,ACGACACT,0.123
19,TACACGGA,0.303
20,GGAACGAA,0.0279
21,AACTTGAA,0.101
22,ATTGTCTG,0.34
23,ACACATAA,0.217
24,AGAACAAG,0.151
25,AACTAATA,0.326

row,Sequence,PBM E-score
1,GAGACGAA,-0.0182
2,ACAAGTCG,0.0205
3,GAGCCCGA,-0.128
4,AAGGGGAC,0.101
5,TAGGACTA,0.257
6,CGAGACAC,0.183
7,AGATGTCG,0.0151
8,CTCTTGTA,0.035
9,AATGTCAC,0.381
10,TAAGTTAA,-0.0568
11,GGGACCCA,-0.139
12,CAATTGAG,-0.0282
13,ACAAGAGG,-0.011
14,AGGTCTAG,-0.134
15,TAGGTGAA,0.0103
16,CGTCTTAA,0.0585
17,AGCTCACA,-0.111
18,CGATTGAC,0.151
19,AGAAGCTA,-0.135
20,CTCTGTCC,0.34
21,TAAGGACA,0.481
22,CGGATGTC,0.348
